According to paper PMC7672089, “Two nuclear effectors of the rice blast fungus modulate host immunity via transcriptional reprogramming”:

What follows are sequences tested against T1, MoHTR1 (Magnaporthe oryzae, UniProt Q2KEJ2 20-198) (assay: array; high values mean tight binding). Conditions: protein: recombinant; tags: DsRed; 6xHis (pET-32a vector); dsDNA, one strand shown.
T1 sequence: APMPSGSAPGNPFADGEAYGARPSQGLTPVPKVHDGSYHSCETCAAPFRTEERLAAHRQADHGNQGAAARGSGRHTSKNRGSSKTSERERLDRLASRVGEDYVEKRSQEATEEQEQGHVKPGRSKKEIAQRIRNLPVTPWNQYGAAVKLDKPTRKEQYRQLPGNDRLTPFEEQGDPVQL

| Sequence | binding signal |
| --- | --- |
| CTCATACC | 25600 a.u. |
| CCACCTCC | 24000 a.u. |
| CCTCCACC | 23900 a.u. |
| TCAATCTC | 23900 a.u. |
| CTCTAATC | 21800 a.u. |
| AACTCCTC | 22100 a.u. |
| CAATCTCC | 20800 a.u. |
| CCGCCACC | 13400 a.u. |
| CAATCTTC | 27900 a.u. |
| AACTCTCC | 21600 a.u. |
| CAATCCTC | 20100 a.u. |
| CCTCCTCC | 21700 a.u. |
| TCTCAATC | 24100 a.u. |
| CTCCAACC | 14800 a.u. |
| CCATACAC | 14100 a.u. |
| CTAACTCC | 22500 a.u. |
| CTTCAATC | 21100 a.u. |
| CTCAACTC | 24700 a.u. |
| TCCAATCC | 22900 a.u. |
| CCTCAATC | 19700 a.u. |
| CATACTCC | 19100 a.u. |
| CCAACTCC | 20800 a.u. |

Each sequence was assayed against T2, MoHTR2 (Magnaporthe oryzae, UniProt G5EHQ6 19-110) (assay: array; high values mean tight binding). Conditions: protein: recombinant; tags: DsRed; 6xHis (pET-32a vector); dsDNA, one strand shown.
T2 sequence: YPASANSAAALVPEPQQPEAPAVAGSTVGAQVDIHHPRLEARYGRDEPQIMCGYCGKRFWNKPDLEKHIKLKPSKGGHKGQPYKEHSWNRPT

| Sequence | binding signal |
| --- | --- |
| CCACCTCC | 11800 a.u. |
| CCTCCACC | 11600 a.u. |
| CCTCCGCC | 9500 a.u. |
| CCGCCTCC | 8800 a.u. |
| CCTCCTCC | 10800 a.u. |
| CATACCTC | 8490 a.u. |
